Bioassay records as filed in PubChem.
Only some compounds are listed: those with a hit (about 5.7% of all), similar ones and a draw of the others.
B2AR arrestin – beta2AR (human) beta-arrestin recruitment activity; 0.02% of 330,000 active; Potency, µM (highest dose often 46.1 µM), actives largely listed as activators; P07550; beta-arrestin recruitment to beta2AR, cell-based reporter; further: nearly all actives have a fitted effect of over 65% in size
VP16 counter – counter-screen for ROR gamma inhibitors: Gal4-VP16 reporter; Drosophila S2 Gal4-VP16 UAS-luciferase, luminescence, 20 h; Potency, µM (doses to about 53.6 µM), most hits filed as inhibitors; 3.5% of 310,000 active;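 further: Gal4-VP16 expression switched on by copper sulfate through the metallothionein promoter; nearly all actives have a fitted effect of over 50% in size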
NPSR antag – antagonists of human neuropeptide S receptor cAMP signaling. Q6W5P4. CHO-NPSR cells, cAMP TR-FRET, antagonist mode. Potency, µM (top dose mostly 38.3 µM), usual class: inhibitors. 1% of 220,000 active. AID 1461; further: nearly all actives have a fitted effect of over 50% in size
RORgamma inh – inhibitors of mouse ROR gamma transcriptional activity; Drosophila S2 Gal4-RORgamma UAS-luciferase reporter, 20 h; P51450; 5.4% of 310,000 active; Potency, µM (doses to about 53.6 µM), usual class: inhibitors; further: nearly all actives have a fitted effect of over 60% in size
Target sequence (P51450 whole entry, looked up, the tested form may be a part): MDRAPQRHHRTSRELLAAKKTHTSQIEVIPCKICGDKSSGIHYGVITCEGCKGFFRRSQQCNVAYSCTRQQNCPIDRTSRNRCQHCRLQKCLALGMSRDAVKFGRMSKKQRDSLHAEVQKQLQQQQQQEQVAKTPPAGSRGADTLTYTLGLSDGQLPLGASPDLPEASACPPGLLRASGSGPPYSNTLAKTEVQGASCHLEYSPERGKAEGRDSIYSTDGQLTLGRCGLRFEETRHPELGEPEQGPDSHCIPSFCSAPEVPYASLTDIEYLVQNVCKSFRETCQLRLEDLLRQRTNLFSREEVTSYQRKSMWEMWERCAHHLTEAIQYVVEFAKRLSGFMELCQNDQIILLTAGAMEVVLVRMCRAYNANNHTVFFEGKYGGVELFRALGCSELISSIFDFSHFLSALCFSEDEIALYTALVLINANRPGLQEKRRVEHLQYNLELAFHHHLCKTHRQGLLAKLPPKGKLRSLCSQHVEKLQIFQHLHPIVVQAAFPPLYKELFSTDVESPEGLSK
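Using a luciferase readout, inhibitors were identified by reduced reporter activity in Drosophila cells coexpressing a copper-inducible Gal4–ROR gamma fusion and UAS-driven Photinus luciferase, incubated 20 hr after 700 uM copper sulfate.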
Of the large screens only hits and unclear results are named; the others gave an inactive call. The call rests on the fitted dose curve; in most records, active means well fitted curve in the direction sought with a large enough effect; inconclusive means small, poorly fitted or top-dose-only effect, or another doubt; inactive means no such curve, though single readings can be large; an effect the other way counts as inactive or inconclusive.

c1ccc2c(N3CCCC3)nc(-c3ccncc3)nc2c1	none
COc1cc(CNc2ncnc3ccc(-c4c(C)noc4C)cc23)cc(OC)c1OC	none (no result: B2AR arrestin, NPSR antag)
CCN1CCN(c2c(/C=C3\SC(=S)N(Cc4ccco4)C3=O)c(C)c(C#N)c(=O)n2C)CC1	VP16 counter inconclusive, RORgamma inh 7.08µM
CC1CC[C@]2(CO)CC[C@]3(C)C(=CCC4[C@@]5(C)CCC(O)C(C)(C)C5CC[C@@]43C)C2C1C (stereo partly specified)	none (no result: B2AR arrestin, NPSR antag)
CCOC(=O)C1=C(NC(=S)NC(=O)c2ccccc2)c2ccccc2CC1C(C)C (stereo unspecified)	NPSR antag inconclusive, RORgamma inh 4µM
COc1cc(/C=N/NC(=S)NCc2ccccc2)ccc1OCC#N	VP16 counter inconclusive, RORgamma inh 10µM
Cn1c(COc2ccccc2O)[n+](C)c2ccccc21	none (no result: NPSR antag)
CCn1c(COc2ccc(C)cc2)nnc1SCc1nc2ccccc2[nH]1	VP16 counter inconclusive, RORgamma inh 12.6µM
Cc1ccc(NC(=O)CN(C)C(=O)COc2cccc3cccnc23)cc1	none
COc1cc(CNCCc2ccccc2F)ccc1OCc1ccc(Cl)nc1	none
Nc1ccc(C(=O)Nc2nc3ccccc3s2)cc1	VP16 counter inconclusive, RORgamma inh inconclusive
Cc1nc(NCc2ccccc2)c2nc(-c3ccccc3)n(CCN3CCCCC3)c2n1	RORgamma inh 11µM (no result: B2AR arrestin, NPSR antag)
CC(=O)Nc1ccc(S(=O)(=O)Nc2cccc3cccnc23)cc1	VP16 counter inconclusive, RORgamma inh 10µM (no result: NPSR antag)
CCn1cc(C(=O)NCc2cccc(F)c2)c(=O)c2cc(F)c(N3CCN(C(=O)c4ccco4)CC3)cc21	VP16 counter inconclusive, NPSR antag 10µM, RORgamma inh inconclusive
COc1ccc(OCc2nnc(SCC(=O)Nc3nnc(C4CC4)s3)n2C)cc1	none (no result: NPSR antag)
CCC(=O)Nc1cccc(C(=O)/C=C/c2cccs2)c1	VP16 counter inconclusive, RORgamma inh inconclusive
O=C(O)c1cc(-c2ccc(/C=C3/SC(=S)N(Cc4ccccc4)C3=O)o2)ccc1Cl	NPSR antag 10µM
Cc1ncc(CO)c(/C=N/NC(=O)c2ccccc2Br)c1O	VP16 counter 18µM, RORgamma inh 10µM
CC(C)CNC(=O)c1cccc(NC(=O)c2ccc3c(c2)C(=O)N(C)C3=O)c1	none (no result: NPSR antag)
C=CC[n+]1ccc(/C=C2\C=Cc3cc(C)ccc3N2CC)c2ccccc21	VP16 counter 1.3µM, NPSR antag inconclusive, RORgamma inh 1.3µM
O=C(NC(=S)Nc1cccc(Cl)c1N1CCCCC1)c1ccc2c(c1)OCCO2	VP16 counter 4.5µM, RORgamma inh 2.5µM
CCOC(=O)Cc1csc(NC(=O)c2cc(=O)c3ccccc3o2)n1	RORgamma inh inconclusive
O=C(Nc1nc(-c2ccccn2)cs1)c1ncc(Cl)c(Cl)c1Cl	VP16 counter 10µM, RORgamma inh 6.31µM
Cc1ccc2[nH]c3c(=S)nc[nH]c3c2c1	VP16 counter inconclusive, RORgamma inh 13µM
Cc1cc(C)c(OCC(=O)Nc2ccc(S(=O)(=O)N3CCOCC3)cc2)c(C)c1	VP16 counter inconclusive, RORgamma inh 11µM (no result: NPSR antag)
Cc1ccc(NC(=S)Nc2cccc3cnccc23)cc1	VP16 counter inconclusive, RORgamma inh inconclusive
O=C(NC(=S)NC1C2CC3CC(C2)CC1C3)c1ccccc1 (stereo unspecified)	VP16 counter 1.8µM, RORgamma inh 1.6µM (no result: NPSR antag)
CSc1ccccc1-c1nc(-c2ccncc2)no1	none (no result: NPSR antag)
c1cncc(CNc2ncnc3sccc23)c1	RORgamma inh inconclusive
COC(=O)C1(C(=O)OC)C[C@H]2CON=C2[C@H]1c1ccccc1	none (no result: B2AR arrestin, NPSR antag)
Cc1c(Cl)cccc1NC(=S)Nc1ccccn1	VP16 counter inconclusive, RORgamma inh 1µM
CNC1=CN=C(c2ccccc2)c2cc(Cl)ccc2N1	none (no result: B2AR arrestin, NPSR antag)
COC(=O)N[C@@H](c1cccc(C)c1)[C@@H](C)[N+](=O)[O-]	none (no result: B2AR arrestin, NPSR antag)
CCCC(=O)O[C@]1(C(=O)COC(C)=O)CC[C@H]2C3C[C@H](F)C4=CC(=O)C=CC4(C)[C@@]3(F)[C@@H](O)CC21C (stereo partly specified)	none (no result: B2AR arrestin, NPSR antag)
CO[C@H]1COC(=O)CCC[C@@H](C)[C@H](OC)COC(=O)[C@H]2CCCN2C(=O)C/C=C\[C@@H]1C	none (no result: B2AR arrestin, NPSR antag)
O=C(CCn1c(=O)c2ccccc2n(CC(=O)NCCC2=CCCCC2)c1=O)NCc1ccco1	none
S=c1[nH]nc(-c2ccncc2)n1/N=C/c1ccccc1	VP16 counter inconclusive, RORgamma inh inconclusive
Cc1cc[n+](C2=C([O-])c3ccccc3C(=O)/C2=N\S(=O)(=O)c2cccs2)cc1C	VP16 counter 11.2µM, RORgamma inh 15.8µM
Cc1cc(C)c(NS(=O)(=O)c2cccc3cccnc23)c(C)c1	none
Cc1cc(C)cc(OCC(=O)NNC(=O)c2ccccn2)c1	none (no result: VP16 counter, NPSR antag, RORgamma inh)
O=C(NCc1cccnc1)NC(=O)c1ccc(Cl)cc1	none (no result: NPSR antag)
OC[C@@H]1OC(O)[C@H](O)[C@H](O)[C@H]1O (stereo partly specified)	none (no result: B2AR arrestin, NPSR antag)
O=C(Cc1ccccc1)Nc1ccc(NC(=O)c2ccco2)nc1	none
O=C(NC(=S)Nc1ccccc1N1CCCC1)c1ccc(F)cc1	NPSR antag inconclusive, RORgamma inh 1.6µM
Cc1n[nH]c(=S)n1-c1cccc(Cl)c1	VP16 counter inconclusive, RORgamma inh 11µM
O=S(=O)(/N=C(/Nc1ccc(Cl)cc1Cl)c1ccccc1)c1cccs1	none
CCCCC(C)/C=C(C)/C=C(\C)C(=O)NC1=CC(O)(/C=C/C=C/C=C/C(=O)NC2=C(O)CCC2=O)C2OC2C1=O (stereo unspecified)	VP16 counter 1.3µM, RORgamma inh 0.56µM (no result: B2AR arrestin, NPSR antag)
COCCCn1c(N)c(-c2nc3ccccc3n2C)c2nc3ccccc3nc21	VP16 counter 7.1µM, NPSR antag inconclusive, RORgamma inh 4µM
Cc1ccc(Nc2nc(CSc3nnc(-c4ccc(F)cc4)n3C)cs2)cc1	RORgamma inh 11.2µM
N#CC1=C(N)SC2(CCCCC2)SC1c1ccccc1 (stereo unspecified)	VP16 counter inconclusive, RORgamma inh 6.3µM
O=C1N/C(=N\c2ccccn2)SC1Cc1ccccc1Cl (stereo unspecified)	VP16 counter 1µM, RORgamma inh 0.71µM
COc1cccc(C(=O)NCCCNC(=O)c2cccc(OC)c2)c1	none (no result: NPSR antag)
CNc1ncncc1-c1ccccc1C	none (no result: B2AR arrestin, NPSR antag)
CCNc1ncc2nc(-c3cccc(C#N)c3)c(=O)n(Cc3cccc(OC)c3)c2n1	none (no result: B2AR arrestin, NPSR antag)
O=C(O)c1ccc(Nc2cc(Cl)c3nonc3c2[N+](=O)[O-])cc1	RORgamma inh 13µM
Cc1c(C(=O)Nc2nc(-c3ccccn3)cs2)oc2ccccc12	none (no result: VP16 counter, NPSR antag, RORgamma inh)
CCOC(=O)c1sc(NNC(=O)c2ccc(F)cc2)nc1C	VP16 counter 7.08µM, RORgamma inh 0.708µM
CCOC(=O)N1CCN(Cc2ccccn2)CC1	none (no result: B2AR arrestin)
O=C(N/N=C/c1ccco1)C1(O)c2ccccc2-c2ccccc21	RORgamma inh inconclusive
COc1cccc(NC(=O)CN(C)C(=O)C(Sc2ccccc2)c2ccccc2)c1 (stereo unspecified)	none (no result: VP16 counter, NPSR antag, RORgamma inh)
CCN(CC)CCOC(=O)C12CC3CC(CC(C3)C1)C2	RORgamma inh 5µM
